Reference: PubChem BioAssay (Tox21)
Inconclusive results are not listed. Activity calls are given as the source filed them. Calls follow the shape of the dose curve; as a rule, active = well fitted curve in the direction sought with a large enough effect in the repeat runs; inconclusive = weak or mixed curves; inactive = no such curve, though single readings can be large; an effect the other way counts as inactive or inconclusive.

How the values were obtained:
[1] = qHTS RealTime-Glo MT Cell Viability Assay in HepG2 cells - 40 hour (AID 1224870); also: nearly all actives have a fitted effect of over 50% in size
In short: (§1)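 HepG2 cells (600/well) mixed with RealTime-Glo MT reagent, settled 5 h at 37 C/5% CO2 before compound addition. Nonlytic NanoLuc luminescence from viable-cell prosubstrate reduction read repeatedly during 40 h treatment at 37 C.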

[2] = A CellTox Green Cytotoxicity Assay to monitor cytotoxicity in HEK293 cells - 40 hour (AID 1224871); also: nearly all actives have a fitted effect of over 45% in size
In short: (§2)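 Tox21 screen in HEK293: membrane-impermeant cyanine dye fluoresces on binding dead-cell DNA; compound pinned 5 h post-seeding, plates held at 37 C, signal read repeatedly through 40 h.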

[3] = qHTS RealTime-Glo MT Cell Viability Assay in HEK293 cells - 16 hour (AID 1224872); also: top concentration of the series differs between compounds; nearly all actives have a fitted effect of over 50% in size
In short: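 Cells + reagent dispensed (600 cells/well, HEK293) → 5 h at 37 C/5% CO2 → 23 nL compound in DMSO pinned → 40 h at 37 C → luminescence read at 0, 8, 16, 24, 32, 40 h.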

[4] = qHTS RealTime-Glo MT Cell Viability Assay in HepG2 cells - 8 hour (AID 1224873); also: nearly all actives have a fitted effect of over 55% in size
In short: as §1

[5] = qHTS RealTime-Glo MT Cell Viability Assay in HEK293 cells - 40 hour (AID 1224874); settings: RealTime-Glo luminescence; max response: stronger effect = lower value; also: nearly all actives have a fitted effect of over 50% in size
In short: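 HEK293 + NanoLuc + prosubstrate, 600 cells/well; 5 h, 37 C/5% CO2; compound 23 nL in DMSO by pintool; 37 C; luminescence read at 0, 8, 16, 24, 32 and 40 h time points.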

[6] = A CellTox Green Cytotoxicity Assay to monitor cytotoxicity in HEK293 cells - 24 hour (AID 1224875); also: series mostly up to about 77 µM; nearly all actives have a fitted effect of over 45% in size
In short: as §2

[7] = A CellTox Green Cytotoxicity Assay to monitor cytotoxicity in HepG2 cells - 16 hour (AID 1224876); also: nearly all actives have a fitted effect of over 45% in size
In short: (§3)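 Measurements at 0, 8, 16, 24, 32 and 40 h of treatment captured CellTox Green fluorescence in HepG2 cells that had been co-plated with reagent and preincubated 5 h at 37 C/5% CO2.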

[8] = qHTS RealTime-Glo MT Cell Viability Assay in HepG2 cells - 32 hour (AID 1224877); also: nearly all actives have a fitted effect of over 55% in size
In short: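 Real-time, nonlytic viability: 600 HepG2 cells/well mixed with NanoLuc enzyme plus prosubstrate; 5 h settle, compound (DMSO) added by pintool; luminescence monitored over 40 h at 37 C.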

[9] = A CellTox Green Cytotoxicity Assay to monitor cytotoxicity in HepG2 cells - 40 hour (AID 1224879); also: nearly all actives have a fitted effect of over 40% in size
In short: as §3

[10] = A CellTox Green Cytotoxicity Assay to monitor cytotoxicity in HepG2 cells - 24 hour (AID 1224878); also: nearly all actives have a fitted effect of over 45% in size
In short: as §3
% is scaled to controls: 0 for no effect and ±100 for the full control effect.

c1ccc(SCCSc2ccccc2)cc1
inactive: Potency [1] | Potency [2] | Potency [3] | outcome [4] | max response [5] 6.54% | Potency [6] | Potency [7] | Potency [8] | Potency [9]

CCN(CC)C(=O)c1ccc(O)c(OC)c1
inactive: Potency [1] | Potency [2] | Potency [3] | outcome [4] | max response [5] 1.73% | Potency [6] | Potency [7] | Potency [8] | Potency [9]

O=[N+]([O-])c1ccc(CCO)cc1
inactive: Potency [1] | Potency [2] | Potency [3] | outcome [4] | max response [5] -7.45% | Potency [6] | Potency [7] | Potency [8] | Potency [9]

CC1=CCC2C(C1)C2(C)C (centres undefined)
inactive: Potency [1] | Potency [2] | Potency [3] | outcome [4] | max response [5] 1.81% | Potency [6] | Potency [7] | Potency [8] | Potency [9]

CCn1cc(C(=O)O)c(=O)c2cc(F)c(N3CCN(C)CC3)cc21
inactive: activity change, negative = cytotoxic [1] 1.6% [at 15.8 µM] | cytotoxicity increase [2] -12.2% [at 15.8 µM] | activity change, negative = cytotoxicity [3] 4.51% [at 15.8 µM] | viability change, negative = cytotoxic [4] 2.21% [at 15.8 µM] | max response [5] -1.49% | activity change [6] -4.84% [at 15.8 µM, stronger effect = higher value] | cytotoxicity increase [7] -8.46% [at 15.8 µM] | activity change, negative = cytotoxic [8] 1.05% [at 15.8 µM] | cytotoxicity increase [9] -14.4% [at 15.8 µM]

CCCCC1CCCCC(=O)O1 (centres undefined)
inactive: Potency [1] | Potency [2] | Potency [3] | outcome [4] | max response [5] 13.6% | Potency [6] | Potency [7] | Potency [8] | Potency [9]

Cc1c(F)cc2c(=O)c(C(=O)O)cn3c2c1CCC3C (centres undefined)
inactive: Potency [1] | Potency [2] | Potency [3] | outcome [4] | max response [5] -0.802% | Potency [6] | Potency [7] | Potency [8] | Potency [10] | Potency [9]

CC(C)CCCC(C)CCCC(C)CCCCC(C)CCCC(C)CCCC(C)C (centres undefined)
inactive: Potency [1] | Potency [2] | Potency [3] | outcome [4] | max response [5] 3.24% | Potency [6] | Potency [7] | Potency [8] | Potency [9]

CCCCN(CCO)CCO
inactive: Potency [1] | Potency [2] | Potency [3] | outcome [4] | max response [5] 19% | Potency [6] | Potency [7] | Potency [8] | Potency [9]

Nc1[nH]c(=O)ncc1F
inactive: Potency [1] | Potency [2] | Potency [3] | outcome [4] | max response [5] 0.113% | Potency [6] | Potency [7] | Potency [8] | Potency [10] | Potency [9]

Cc1cc(C)cc(OCC2CNC(=O)O2)c1 (centres undefined)
inactive: Potency [1] | Potency [2] | Potency [3] | outcome [4] | max response [5] 2.49% | Potency [6] | Potency [7] | Potency [8] | Potency [10] | Potency [9]

NS(=O)(=O)c1cc(C2(O)NC(=O)c3ccccc32)ccc1Cl (centres undefined)
inactive: Potency [1] | Potency [2] | Potency [3] | outcome [4] | max response [5] 1% | Potency [6] | Potency [7] | Potency [8] | Potency [9]

CNc1ncnc2nc[nH]c12
inactive: Potency [1] | Potency [2] | Potency [3] | outcome [4] | max response [5] 3.96% | Potency [6] | Potency [7] | Potency [8] | Potency [9]

CC(C)(O)C(=O)c1ccc(OCCO)cc1
inactive: Potency [1] | Potency [2] | Potency [3] | outcome [4] | max response [5] 6.03% | Potency [6] | Potency [7] | Potency [8] | Potency [9]

CCCCCCCCCCC1CO1 (centres undefined)
inactive: Potency [1] | Potency [2] | Potency [3] | outcome [4] | max response [5] 6.25% | Potency [6] | Potency [7] | Potency [8] | Potency [9]

CC1=CC(=O)CCC1
inactive: Potency [1] | Potency [2] | Potency [3] | outcome [4] | max response [5] -3.69% | Potency [6] | Potency [7] | Potency [8] | Potency [10] | Potency [9]

CCOC(=O)[C@H](CCc1ccccc1)N[C@@H](C)C(=O)N1CCC[C@H]1C(=O)O
inactive: Potency [1] | Potency [2] | Potency [3] | outcome [4] | max response [5] -0.439% | Potency [6] | Potency [7] | Potency [8] | Potency [9]

OCCN1C[C@H](O)[C@@H](O)[C@H](O)[C@H]1CO
inactive: Potency [1] | Potency [2] | Potency [3] | outcome [4] | max response [5] 3.53% | Potency [6] | Potency [7] | Potency [8] | Potency [9]

C=CCn1c(=O)n([C@@H]2O[C@H](CO)[C@@H](O)[C@H]2O)c2nc(N)[nH]c(=O)c21
inactive: Potency [1] | Potency [2] | Potency [3] | outcome [4] | max response [5] 3.44% | Potency [6] | Potency [7] | Potency [8] | Potency [9]

N[C@@H](CS)C(=O)O
inactive: Potency [1] | Potency [2] | Potency [3] | outcome [4] | max response [5] 9.81% | Potency [6] | Potency [7] | Potency [8] | Potency [9]

C#CC(C)(O)CC(C)C (centres undefined)
inactive: Potency [1] | Potency [2] | Potency [3] | outcome [4] | max response [5] 22.3% | Potency [6] | Potency [7] | Potency [8] | Potency [10] | Potency [9]
